Test results as given in PubChem BioAssay AID894 (National Center for Advancing Translational Sciences (NCATS), 2007).
In all, about 150,000 compounds went through this assay and about 6,500 (4.3%) were called active. About 12% were inconclusive and are not listed. The sample holds actives, similar compounds and a random draw of the others, so the mix is not that of the screen. Calls follow the shape of the dose curve; as a rule, active = well fitted inhibition curve with a large enough effect (not every such curve was filed as active); inconclusive = small, poorly fitted or top-dose-only effect, or another doubt; inactive = no such curve, though single readings can be large or run the other way.
% is scaled to controls: 0 for no effect and ±100 for the full control effect; potency is read from the fitted curve at half-maximal effect.

These compounds were tested against 15-hydroxyprostaglandin dehydrogenase [NAD(+)] (Homo sapiens) (UniProt P15428) (assay: qHTS Assay for Inhibitors of HPGD (15-Hydroxyprostaglandin Dehydrogenase)). Conditions: purified HPGD, NADH fluorescence kinetic, PGE2 substrate; activity change, negative = inhibition: active compounds read low.
15-hydroxyprostaglandin dehydrogenase [NAD(+)] (Homo sapiens), sequence (P15428 whole entry, looked up): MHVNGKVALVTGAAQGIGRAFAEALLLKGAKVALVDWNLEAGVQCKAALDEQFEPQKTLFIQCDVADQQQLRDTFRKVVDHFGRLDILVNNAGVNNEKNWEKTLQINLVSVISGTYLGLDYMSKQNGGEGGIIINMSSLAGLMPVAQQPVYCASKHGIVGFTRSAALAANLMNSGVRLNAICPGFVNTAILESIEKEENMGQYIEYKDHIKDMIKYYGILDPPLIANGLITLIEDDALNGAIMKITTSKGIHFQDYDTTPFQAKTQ
Outline: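 20 nM HPGD preincubated 15 min at room temperature with compound in 50 mM Tris-HCl pH 8, 0.01% Tween 20. Started with 1 mM NAD+ and 30 uM prostaglandin E2; NADH fluorescence (360/450 nm) read 5 times over 30-s intervals, last minus first.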
With COC(=O)c1ccc(/C=N\n2c(C)nnc2C)cc1 the activity change, negative = inhibition was -12.4% (inactive).
Cc1ccc(C(=O)NCC2CCCO2)o1 (stereo unspecified) was tested, and the activity change, negative = inhibition was -12% (inactive).
Cc1cc(NC(=O)COC(=O)COc2ccc(Cl)cc2C)c([N+](=O)[O-])cc1C was tested, and the activity change, negative = inhibition was -9.4% (inactive).
CC(C)CNC(=O)COC(=O)c1ccccc1OCC(=O)Nc1ccc(Br)cc1 was tested, and the activity change, negative = inhibition was -5.33% (inactive).
O=[n+]1c2c(n([O-])c3cc(Br)ccc31)CCC2 was tested, and the Potency was 11.2 µM (active).
In the case of COc1ccc(C)cc1NC(=O)C(OC(=O)c1cccc(S(=O)(=O)N(C)c2ccccc2)c1)c1ccccc1 (stereo unspecified), the activity change, negative = inhibition is reported as -17.6% (inactive).
With O=C(C1CC1)N1CCN=C1SCc1ccc(Cl)cc1 the activity change, negative = inhibition was -17.7% (inactive).
Cc1cc(=O)[nH]c(SCc2cc(Cl)ccc2OC(F)F)n1 was tested, and the Potency was 14.1 µM (active).
In the case of CCCCC1N2CC3([N+](=O)[O-])CN1CC([N+](=O)[O-])(C2)C3(C)C (stereo unspecified), the activity change, negative = inhibition is reported as -8.6% (inactive).
With CC(C)=C1C2CCC1C1C(=O)N(NC(=O)c3ccco3)C(=O)C21 (stereo unspecified) the activity change, negative = inhibition was -7.1% (inactive).
For Cc1ccc(C(=O)NC(C)c2ccccc2)cc1Br (stereo unspecified), the activity change, negative = inhibition was -29.6% (inactive).
With C[C@H]1Cc2c(-c3ccccc3)nc3c(c2CO1)CN(C(=O)C1CC1)CC3 the activity change, negative = inhibition was -5.41% (inactive).
For O=C(COc1nc2ccccc2nc1N1CCOCC1)NCC(F)(F)F, the activity change, negative = inhibition was -9.54% (inactive).
Cc1nc2ccccc2c2oc(C(=O)NCC3CCCO3)cc12 (stereo unspecified) was tested, and the activity change, negative = inhibition was -26% (inactive).
In the case of CCCCN(CC)C(=S)Nc1ccc2nc3n(c(=O)c2c1)CCCCC3, the activity change, negative = inhibition is reported as -1.94% (inactive).
For COC(=O)c1onc(-c2c(OC)cc(OC)cc2OC)c1C(=O)OC, the activity change, negative = inhibition was -3.93% (inactive).
With O=C(c1ccc2c(c1)OCO2)N1CCN(C(=O)c2ccco2)CC1 the activity change, negative = inhibition was -11.7% (inactive).
In the case of CC(C)OC(=O)c1cc(NC(=O)C2C3CCC(O3)C2C(=O)O)cc(C(=O)OC(C)C)c1 (stereo unspecified), the activity change, negative = inhibition is reported as -13.2% (inactive).
For CCCNC(=O)c1ccccc1NC(=O)CSCc1ccc(OC)cc1, the activity change, negative = inhibition was -5.31% (inactive).
CCC(C)NC(=O)CCCc1ccccc1 (stereo unspecified) was tested, and the activity change, negative = inhibition was -18.7% (inactive).
CCOC(=O)/C=C/C(=O)OCC(=O)NC(c1ccccc1)c1ccccc1 was tested, and the activity change, negative = inhibition was -29.7% (inactive).
NS(=O)(=O)c1ccc(CCNC(=O)Nc2ccc(Cl)cc2)cc1 was tested, and the activity change, negative = inhibition was -8.27% (inactive).
With CN(C)c1ccc(-n2cccc2/C=N/n2cnnc2)cc1 the activity change, negative = inhibition was -4.13% (inactive).
Cc1nc([N+](=O)[O-])nn1C12CC3CC(CC(Br)(C3)C1)C2 was tested, and the Potency was 14.1 µM (active).
In the case of O=C(CS(=O)(=O)Cc1ccccc1)NCC1CCCO1 (stereo unspecified), the activity change, negative = inhibition is reported as -19.1% (inactive).
CSc1ccc(CCNC(=O)C2CCN(c3nnc(-n4cccc4)s3)CC2)cc1 was tested, and the activity change, negative = inhibition was 2.14% (inactive).
In the case of OCCNCCOc1ccc(Cl)c(Cl)c1, the activity change, negative = inhibition is reported as -9% (inactive).
In the case of Cc1cc(C)n(CC(O)CN(c2ccccc2)S(=O)(=O)c2ccc3ccccc3c2)n1 (stereo unspecified), the activity change, negative = inhibition is reported as -6.52% (inactive).
For CC(C)(C)CC(C)(C)NCC(O)COCCOc1ccc(Br)cc1 (stereo unspecified), the activity change, negative = inhibition was -5.61% (inactive).
With CCCCCNC(=O)c1cccnc1SCC(=O)Nc1ccccc1OC the Potency was 10 µM (active).
In the case of Cc1ccnc(-n2sc3ccccc3c2=O)n1, the Potency is reported as 0.794 µM (active).
In the case of Cc1ccc(NC(=O)CSCC(=O)N2CCOCC2)cc1, the activity change, negative = inhibition is reported as 2.74% (inactive).
In the case of C#CCNc1nc(C(C)C)nc2c1nnn2Cc1ccccc1F, the activity change, negative = inhibition is reported as -2.63% (inactive).
In the case of CCCCCCCC[C@@H](O)/C=C/C=C/C=C\[C@@H](O)CCCC(=O)O, the activity change, negative = inhibition is reported as -0.184% (inactive).
CC(Oc1ccccc1F)C(=O)NN (stereo unspecified) was tested, and the activity change, negative = inhibition was -6.91% (inactive).
With O=C(Oc1ccccc1C(=S)N1CCCCC1)c1cc([N+](=O)[O-])cc([N+](=O)[O-])c1 the Potency was 14.1 µM (active).
CCOc1ncccc1C(=O)N(CC)CC(=O)Nc1ccc(NC(C)=O)cc1 was tested, and the activity change, negative = inhibition was -1.26% (inactive).
For CCOC(=O)c1sc(NC(=O)c2ccncc2)nc1C, the activity change, negative = inhibition was -16.2% (inactive).
For CCCCC/C=C\C/C=C\C/C=C\CCCCC(=O)NCC(=O)O, the activity change, negative = inhibition was -3.51% (inactive).
COc1ccc(N2C(=O)CNC2=S)cc1 was tested, and the activity change, negative = inhibition was -14.3% (inactive).
In the case of Cc1cccc(N2CCN(C(=O)/C=C/c3ccco3)CC2)c1C, the activity change, negative = inhibition is reported as -20.4% (inactive).
In the case of O=c1[nH]nc(CSCc2ccccc2Cl)[nH]1, the activity change, negative = inhibition is reported as -4.38% (inactive).
With O=C(NC1CCCCC1)c1cc([N+](=O)[O-])ccc1N1CCOCC1 the activity change, negative = inhibition was -0.536% (inactive).
For O=C(/C=C/c1ccccc1[N+](=O)[O-])NCC1CCCO1 (stereo unspecified), the Potency was 4.47 µM (active).
For Cc1cccc(C(=O)NC(=S)N2CCN(c3ccc([N+](=O)[O-])cc3)CC2)c1, the activity change, negative = inhibition was -19.1% (inactive).
CCCCNC(=O)CSc1nnc(-c2ccco2)n1C was tested, and the activity change, negative = inhibition was -11.5% (inactive).
In the case of Cc1ccc(S(=O)(=O)N2CCCC2C(=O)OCc2nc3sc(C)c(C)c3c(=O)[nH]2)cc1 (stereo unspecified), the activity change, negative = inhibition is reported as -20.7% (inactive).
With COc1cc(C(=O)NC(=S)NCc2ccco2)cc(OC)c1OC the activity change, negative = inhibition was -21.9% (inactive).
In the case of Brc1ccc(/C=N/N2CCN(C3c4ccccc4-c4ccccc43)CC2)s1, the activity change, negative = inhibition is reported as -4.34% (inactive).
In the case of COc1cc(OC)cc(C(=O)NCC(=O)OCc2csc(-c3ccccc3)n2)c1, the activity change, negative = inhibition is reported as -9.37% (inactive).
For O=C1CCC[C@@H]2CC(N3CCCCC3)C[C@@H]3CCN1[C@H]23 (stereo partly specified), the activity change, negative = inhibition was -1.93% (inactive).
O=C(N/N=C/c1coc2ccccc2c1=O)c1cc2ccccc2o1 was tested, and the activity change, negative = inhibition was -20% (inactive).
In the case of O=C(NCc1ccccn1)c1cc(-c2ccccc2Cl)on1, the Potency is reported as 14.1 µM (active).
For COc1ccc(Cn2c(-c3ccc(Cl)cc3)c[n+]3ccccc23)cc1, the activity change, negative = inhibition was 1.07% (inactive).
For O=C(OCC(=O)c1c[nH]c2ccccc12)c1cccc(O)c1, the activity change, negative = inhibition was -8.39% (inactive).
With O=C(Cc1cccs1)N/N=C/c1ccc(OCc2ccccc2)cc1 the activity change, negative = inhibition was -20.3% (inactive).
In the case of O=C(c1ccc(S(=O)(=O)c2ccccc2)cc1)N1CCCCCC1, the Potency is reported as 17.8 µM (active).
In the case of O=C1NC(c2ccc(-c3ccccc3[N+](=O)[O-])o2)C(C(=O)c2ccc(Cl)cc2)C(O)(C(F)(F)F)N1 (stereo unspecified), the activity change, negative = inhibition is reported as -3.47% (inactive).
In the case of CC(C)(C)c1nc(NCC2CCCO2)c2nnn(Cc3ccccc3)c2n1 (stereo unspecified), the activity change, negative = inhibition is reported as -9.49% (inactive).
In the case of Cc1ccc(S(=O)(=O)N(CC(=O)N2CCc3ccccc3C2)c2cccc(Cl)c2)cc1, the activity change, negative = inhibition is reported as -8.94% (inactive).
For CCn1cc(/C=C2/SC(=S)NC2=O)c(C)n1, the Potency was 17.8 µM (active).
N#Cc1ccsc1NC(=O)CN1CCCCC1 was tested, and the activity change, negative = inhibition was -11.5% (inactive).
For O=C(/C=C/c1ccc(Cl)cc1)N1CCN(c2ccccc2[N+](=O)[O-])CC1, the activity change, negative = inhibition was -15% (inactive).
O=C(CN1C(=O)/C(=C\c2ccc(C(F)(F)F)cc2)Sc2ccccc21)NCc1ccco1 was tested, and the activity change, negative = inhibition was 33.1% (inactive).
For CCC1(C(=O)c2ccccc2)C(c2cccc([N+](=O)[O-])c2)C1(C(=O)OC)C(=O)OC (stereo unspecified), the activity change, negative = inhibition was -4.68% (inactive).
For Cc1ccc(C(=O)c2c(NC(=O)c3ccccc3)sc(C)c2C)cc1, the Potency was 14.1 µM (active).
In the case of c1ccc(-c2noc(-c3cccs3)n2)nc1, the activity change, negative = inhibition is reported as -8.74% (inactive).
In the case of Cc1c(C(=O)NCc2ccccc2)cnn1-c1ccccc1, the Potency is reported as 17.8 µM (active).
In the case of COc1cc(/C=C/C(=O)O)cc(S(=O)(=O)Nc2ccccc2SC)c1OC, the activity change, negative = inhibition is reported as -7.12% (inactive).
With C=CCn1c(CC(=O)Nc2cccc(OC)c2)nnc1SCC(=O)NC1CCCCC1 the activity change, negative = inhibition was -4.23% (inactive).
CC(C)CNC(=O)CC(NCC(C)C)C(=O)O (stereo unspecified) was tested, and the activity change, negative = inhibition was -6.89% (inactive).
In the case of O=C(c1ccc2c(c1)OCO2)N1CCNc2ccccc2C1, the Potency is reported as 25.1 µM (active).
In the case of CC(NC(=O)CCC(=O)N1CCN(S(=O)(=O)c2ccc(Cl)cc2)CC1)c1ccccc1 (stereo unspecified), the activity change, negative = inhibition is reported as -5.29% (inactive).
COc1ccc(C(=O)Nc2ncc3c(n2)-c2ccccc2CC3)cc1 was tested, and the activity change, negative = inhibition was -20.4% (inactive).
With O=C(Nn1c(SCc2ccc([N+](=O)[O-])cc2)nc2ccccc2c1=O)c1ccc(F)cc1 the activity change, negative = inhibition was -26.2% (inactive).
Nc1nc(SCC(=O)NN(c2ccccc2)c2ccccc2)n[nH]1 was tested, and the activity change, negative = inhibition was -3.02% (inactive).
For COc1ccc(OCC(=O)Nc2cc(C)c(Cl)cc2OC)c([N+](=O)[O-])c1, the activity change, negative = inhibition was -1.27% (inactive).
COc1ccc(C2C(C#N)=C(/N=C/N3CCOCC3)OC3=C2C(=O)CC(C)(C)C3)cc1OC (stereo unspecified) was tested, and the activity change, negative = inhibition was -16.4% (inactive).
N#CC1=C(SCc2ccccc2)NC(=O)C(C#N)C12CCCC2 (stereo unspecified) was tested, and the Potency was 17.8 µM (active).
With CC1(C)CCCC2=C1CC1C(=O)N(c3ccccc3)C(=O)C1C2 (stereo unspecified) the activity change, negative = inhibition was 0.735% (inactive).
In the case of S=C(NCCCc1cnc[nH]1)NCCCN(Cc1ccc(Cl)c(Cl)c1)c1ccc(Br)cn1, the activity change, negative = inhibition is reported as -8.19% (inactive).
For CC(C)OC(=O)c1sc2nc3c(cc2c1N)C(=O)CCC3, the Potency was 28.2 µM (active).
O=S(=O)(NCCc1ccncc1)c1ccccc1 was tested, and the activity change, negative = inhibition was -10.2% (inactive).
With CC(C)(C)C1CCC(=NNC(=O)c2cc(-c3ccccc3)n[nH]2)CC1 (stereo unspecified) the activity change, negative = inhibition was -7.88% (inactive).
For Cc1nn(CC(=O)Nc2nc3ccccc3s2)c(C)c1[N+](=O)[O-], the activity change, negative = inhibition was -4.84% (inactive).
In the case of Cc1ccccc1CN(c1ccc(C(=O)NCC2CCCO2)cc1)S(C)(=O)=O (stereo unspecified), the activity change, negative = inhibition is reported as -4.02% (inactive).
With O=C(COC(=O)Cc1ccc(Br)cc1)Nc1c(F)c(F)c(F)c(F)c1F the activity change, negative = inhibition was -9.95% (inactive).
With CCOC(=O)c1csc(NC(=O)Nc2cccc(OC)c2)n1 the activity change, negative = inhibition was -6.02% (inactive).
COc1ccc(C(=O)O/N=C(\N)Cc2ccc(Cl)cc2Cl)cc1OC was tested, and the activity change, negative = inhibition was -15.7% (inactive).
COc1cc(NC(=S)NNC(=O)CC(C)C)c(OC)cc1Cl was tested, and the Potency was 31.6 µM (active).
For C=C(C)C(=O)c1ccc(F)cc1, the activity change, negative = inhibition was -9.12% (inactive).
For Cc1ccn(-c2cccc(-n3ccc(C)n3)n2)n1, the activity change, negative = inhibition was -19.2% (inactive).
For CSC(=S)N/N=C/c1c[nH]c2ccccc12, the activity change, negative = inhibition was -6.73% (inactive).
With O=[N+]([O-])c1cc(S(=O)(=O)N2CCCC2)ccc1NN=C1CCCC1 the activity change, negative = inhibition was -4.68% (inactive).
For O=C(Nc1cc(=O)[nH]c2ncnn12)c1ccccc1Cl, the Potency was 22.4 µM (active).
For O=C1CCCC(O)=C1N=Nc1ccc2ncsc2c1, the Potency was 31.6 µM (active).
